Measured values reported in publication PMC3795721, “Screening for Protein-DNA Interactions by Automatable DNA-Protein Interaction ELISA”.

Each sequence was assayed against AT4G31550 (Arabidopsis thaliana, UniProt Q9SV15 228-325) (assay: DPI-ELISA; DPI-ELISA, streptavidin 384-well plate, 1-2 pmol biotinylated dsDNA per well, crude native E. coli extract, anti-His detection; buffer as in Brand et al. [46],; high values mean tight binding). Conditions: tags: C-terminal His (pET-DEST42); label: 5' biotin on forward strand; dsDNA, one strand shown.
Sequence of AT4G31550 (Q9SV15 228-325): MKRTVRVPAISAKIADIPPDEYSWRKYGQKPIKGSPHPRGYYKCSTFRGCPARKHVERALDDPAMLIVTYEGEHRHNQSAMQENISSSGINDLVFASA
In the case of AAAAAAGCTTCGCGCCAGCGGGAAAA, the binding signal is reported as 0.695 ± 0.0636 absorbance. For AAAAAATTGTGCCTCTGCCCTCGCCTAAAA, the binding signal was 0.62 ± 0.127 absorbance. Sequence AAAAAATTCCGGCTTGACGCTGCATAAAAA has a binding signal of 0.655 ± 0.106 absorbance. In the case of AAAAAATTCGTATCTGTACCCTATGCAAAA, the binding signal is reported as 0.79 ± 0.283 absorbance. AAAAAACTCGTACATCTATCGCTACGAAAA was tested, and the binding signal was 0.54 ± 0.0849 absorbance. AAAAAAACGCTATATATTGGTGCTAGAAAA showed a binding signal of 0.695 ± 0.134 absorbance. AAAAAATTTCTCCTTCTTTGTTCTTCAAAA was tested, and the binding signal was 0.66 ± 0.141 absorbance. AAAAAATCAAAACAACGATGCCGTTAAAAA showed a binding signal of 0.73 ± 0.0849 absorbance. AAAAAAGTCTAGTCGTAAAAA showed a binding signal of 0.595 ± 0.0778 absorbance. AAAAAATTTGGTCTTCGTCCTCGCTTAAAA was tested, and the binding signal was 0.9 ± 0.0707 absorbance. AAAAAATCTTCACCTCACTTCGGTTTAAAA gave a binding signal of 0.67 ± 0.0566 absorbance. AAAAAATAGCGACTTCGACTCTCAGTAAAA showed a binding signal of 0.76 ± 0.0707 absorbance. Sequence AAAAAAGCTTTCAACATCTGCGTCCAAAAA has a binding signal of 0.42 ± 0.0424 absorbance. In the case of AAAAAAGGCTGTGGCCAATGTTCGTAAAAA, the binding signal is reported as 0.55 ± 0.0566 absorbance. For AAAAAACATAACCGCAAAATCCCTACAAAA, the binding signal was 0.545 ± 0.0919 absorbance. AAAAAACACTTAACTGAGTGGGATTGAAAA gave a binding signal of 0.705 ± 0.134 absorbance. AAAAAAGGTAATGCCGGTCCCAGTATAAAA was tested, and the binding signal was 0.525 ± 0.0778 absorbance. Work on AAAAAATCTGTTCTCGTTTCCCCTTCAAAA yielded a binding signal of 0.805 ± 0.262 absorbance. Sequence AAAAAACCCGCCGTCGTGATTATCACAAAA has a binding signal of 0.73 ± 0.0707 absorbance. Sequence AAAAAACCCTACATCGCATATAAGAGAAAA has a binding signal of 0.675 ± 0.0212 absorbance. Sequence AAAAAATAAACGTGTTCATACTTAGTAAAA has a binding signal of 0.61 ± 0.0707 absorbance. AAAAAATTTGCGCTTCATCCTGCCCCAAAA was tested, and the binding signal was 0.715 ± 0.106 absorbance. Sequence AAAAAATCGTAAATGCCCATAGCCGTAAAA has a binding signal of 0.555 ± 0.106 absorbance. For AAAAAATCATCTCTATGTTATTGTTGAAAA, the binding signal was 0.58 ± 0.113 absorbance. Work on AAAAAACCCGTTCTACCTTATTCCTGAAAA yielded a binding signal of 0.525 ± 0.106 absorbance. AAAAAACCGTATGTATATCTATATGTAAAA showed a binding signal of 0.42 ± 0.113 absorbance. Work on AAAAAACTCCCTCTCCTCTGTCTTCCAAAA yielded a binding signal of 0.635 ± 0.106 absorbance. AAAAAATGCCGAGACCCCATGCCGGCAAAA showed a binding signal of 0.51 ± 0.099 absorbance. With AAAAAAAGCTTCTATAGCTCCATGGAAAA the binding signal was 0.515 ± 0.106 absorbance. AAAAAATGTCTTCTTACACCCTCTAGAAAA gave a binding signal of 0.68 ± 0.0707 absorbance. Work on AAAAAACTACCTCTACTCTAGCCTTAAAAA yielded a binding signal of 0.515 ± 0.0495 absorbance. AAAAAAACTCACGGCGTCACTATGGTAAAA was tested, and the binding signal was 0.585 ± 0.12 absorbance. Work on AAAAAAGTCCCGCGCTAAGCTTTAAAAAAA yielded a binding signal of 0.615 ± 0.106 absorbance. AAAAAAGCTCCCGTCTCTTAGTTCTAAAAA gave a binding signal of 0.695 ± 0.12 absorbance. For AAAAAAGCGGTAGATGCGCAACTGTGAAAA, the binding signal was 0.6 ± 0.127 absorbance. With AAAAAAAGGGTCCGGTGCATACATGTAAAA the binding signal was 0.57 ± 0.156 absorbance. AAAAAATAATTACAAGTCGGCTCCACAAAA showed a binding signal of 0.69 ± 0.0707 absorbance. AAAAAATTCTAGCTTTTAACTTTAGCAAAA showed a binding signal of 0.6 ± 0.141 absorbance.
